Assay [1] addresses Bile acid receptor (Homo sapiens) (UniProt Q96RI1). Nature of the assay: ATG_IR1_CIS: Attagene CIS-FACTORIAL HepG2 Assay for human Nuclear Receptor Subfamily 1 Group H Member 4 (NR1H4), IR1 submotif (AID 2282946). The conditions noted are these: IR1 reporter transcription, actives raise or lower the signal. In short, it runs like this: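 HepG2 cells transiently transfected with multiplexed cis-element reporter units read endogenous transcription factor activity. After 24 h compound exposure, reporter mRNA was quantified by RT-PCR, fluorescent labelling, HpaI digestion and capillary electrophoresis; bidirectional fitting versus DMSO baseline.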

The nature of assay [2]: ATG_M_32_CIS: Attagene CIS-FACTORIAL HepG2 Assay for M32 Transcription Factor (Internal Marker) (AID 2282949).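 Also: background control marker of the multiplexed CIS panel rather than a real target.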 The conditions noted are these: HepG2 Attagene cis-factorial M32 reporter, mRNA; actives raise or lower the signal. In a few lines:
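Transient MRTU transfection of HepG2; 24 h compound treatment; TriZol RNA, oligo(dT) RT, reporter PCR, 6-FAM primer extension, HpaI cut, CE. Gain/loss of signal vs DMSO.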

A short description of assay [3]: ATG_M_06_CIS: Attagene CIS-FACTORIAL HepG2 Assay for M06 Transcription Factor (Internal Marker) (AID 2282950). The note with it: HepG2 Attagene CIS-FACTORIAL M06 internal marker reporter; actives raise or lower the signal. In a few lines: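 Serves as a background control readout. Transfected HepG2 exposed to compounds for 24 h, then reporter transcripts quantified by fluorescent RT-PCR and capillary electrophoresis. Both directions fitted against DMSO baseline.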

Assay [4] addresses Hypoxia-inducible factor 1-alpha (Homo sapiens) (UniProt Q16665). Put plainly: ATG_HIF1a_CIS: Attagene CIS-FACTORIAL HepG2 Assay for human Hypoxia Inducible Factor 1 (HIF1A) (AID 2282951). The note with it: HepG2 Attagene cis-factorial HIF1a reporter transcription; actives raise or lower the signal. In short, it runs like this:
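HepG2, transient cis-reporter library, 24 h dosing. RNA → RT (oligo dT) → PCR → 6-FAM primer extension → HpaI → CE. Bidirectional curve fit vs DMSO.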

The target of assay [5] is Hepatocyte nuclear factor 6 (Homo sapiens) (UniProt Q9UBC0). Nature of the assay: ATG_HNF6_CIS: Attagene CIS-FACTORIAL HepG2 Assay for human Hepatocyte Nuclear Factor 6 (HNF6) (AID 2282952). The note with it: HepG2 Attagene cis-factorial HNF6 reporter transcription; actives raise or lower the signal. In short, it runs like this: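 Endogenous factor activity read in transiently transfected HepG2 via promoter-regulated reporter transcripts. RNA harvested 24 h post-dosing, reverse-transcribed, PCR-amplified, FAM-labelled, HpaI-digested and resolved by capillary electrophoresis; fitted in both directions against DMSO.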
Sequence of Hepatocyte nuclear factor 6 (Homo sapiens) (Q9UBC0 whole entry, looked up): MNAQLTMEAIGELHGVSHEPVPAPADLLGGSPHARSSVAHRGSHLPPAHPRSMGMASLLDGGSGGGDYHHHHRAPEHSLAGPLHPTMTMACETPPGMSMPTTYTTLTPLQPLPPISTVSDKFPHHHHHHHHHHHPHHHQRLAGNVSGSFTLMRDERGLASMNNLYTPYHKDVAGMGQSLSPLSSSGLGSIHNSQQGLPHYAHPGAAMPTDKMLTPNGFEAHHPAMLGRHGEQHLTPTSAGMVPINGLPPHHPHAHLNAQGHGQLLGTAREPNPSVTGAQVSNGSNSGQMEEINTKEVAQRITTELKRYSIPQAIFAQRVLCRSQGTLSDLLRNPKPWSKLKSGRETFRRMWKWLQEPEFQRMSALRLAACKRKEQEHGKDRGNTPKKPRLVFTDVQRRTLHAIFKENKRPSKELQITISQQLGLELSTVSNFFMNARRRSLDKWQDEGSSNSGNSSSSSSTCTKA

The target in assay [6] is Heat shock factor protein 1 (Homo sapiens) (UniProt Q00613). Nature of the assay: ATG_HSE_CIS: Attagene CIS-FACTORIAL HepG2 Assay for human Heat Shock Transcription Factor 1 (HSE) (AID 2282953). The note with it: HepG2 HSE cis-reporter, Attagene RNA transcription; actives raise or lower the signal. In a few lines: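 Endogenous transcription factor activity in transiently transfected HepG2, read as reporter mRNA by RT-PCR with fluorescent capillary electrophoresis after 24 h. Gain or loss of signal fitted versus DMSO baseline.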
Sequence of Heat shock factor protein 1 (Homo sapiens) (Q00613 whole entry, looked up): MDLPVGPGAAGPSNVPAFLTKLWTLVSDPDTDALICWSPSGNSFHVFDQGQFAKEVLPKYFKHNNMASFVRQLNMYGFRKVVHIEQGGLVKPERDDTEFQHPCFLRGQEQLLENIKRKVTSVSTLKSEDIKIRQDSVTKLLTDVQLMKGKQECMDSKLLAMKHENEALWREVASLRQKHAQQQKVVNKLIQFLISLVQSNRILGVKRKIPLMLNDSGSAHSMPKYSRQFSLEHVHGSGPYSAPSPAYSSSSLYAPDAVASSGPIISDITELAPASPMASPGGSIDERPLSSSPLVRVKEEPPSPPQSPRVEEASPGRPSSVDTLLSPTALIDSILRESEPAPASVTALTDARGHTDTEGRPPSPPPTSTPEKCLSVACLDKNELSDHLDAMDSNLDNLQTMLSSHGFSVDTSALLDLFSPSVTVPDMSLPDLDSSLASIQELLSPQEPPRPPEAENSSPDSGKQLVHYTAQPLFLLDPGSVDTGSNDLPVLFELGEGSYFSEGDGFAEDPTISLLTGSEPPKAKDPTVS

The nature of assay [7]: ATG_MRE_CIS: Attagene CIS-FACTORIAL HepG2 Assay for human Metal Responsive Element (MRE) (AID 2282954). The conditions noted are these: HepG2 MRE cis-reporter transcription, Attagene multiplex; actives raise or lower the signal. In a few lines: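 Multiplexed cis-reporter assay in human HepG2 liver cells, 24 h incubation with test chemical. Reporter transcripts measured by RT-PCR and capillary electrophoresis; values from bidirectional curve fitting versus DMSO.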

A short description of assay [8]: ATG_PBREM_CIS: Attagene CIS-FACTORIAL HepG2 Assay for human Phenobarbital-responsive Enhancer Module (PBREM) (AID 2282955). The note with it: HepG2 PBREM cis-reporter, Attagene multiplexed transcription; actives raise or lower the signal. In short, it runs like this:
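HepG2, transient MRTU transfection, 24 h dosing; RNA → oligo(dT) RT → PCR → 6-FAM extension → HpaI → CE. Bidirectional fit vs DMSO.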

For assay [9], the target named is Paired box protein Pax-6 (Homo sapiens) (UniProt P26367). Nature of the assay: ATG_Pax6_CIS: Attagene CIS-FACTORIAL HepG2 Assay for human Paired Box 6 (PAX6) (AID 2282956). The note with it: HepG2 CIS-FACTORIAL PAX6 reporter transcription, RNA readout; actives raise or lower the signal. In short, it runs like this: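 Read-out is reporter transcript level, measured by RT-PCR with fluorescent primer extension and capillary electrophoresis after 24 h dosing of transfected HepG2 cells. Activity in either direction fitted relative to DMSO control.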
Sequence of Paired box protein Pax-6 (Homo sapiens) (P26367 whole entry, looked up): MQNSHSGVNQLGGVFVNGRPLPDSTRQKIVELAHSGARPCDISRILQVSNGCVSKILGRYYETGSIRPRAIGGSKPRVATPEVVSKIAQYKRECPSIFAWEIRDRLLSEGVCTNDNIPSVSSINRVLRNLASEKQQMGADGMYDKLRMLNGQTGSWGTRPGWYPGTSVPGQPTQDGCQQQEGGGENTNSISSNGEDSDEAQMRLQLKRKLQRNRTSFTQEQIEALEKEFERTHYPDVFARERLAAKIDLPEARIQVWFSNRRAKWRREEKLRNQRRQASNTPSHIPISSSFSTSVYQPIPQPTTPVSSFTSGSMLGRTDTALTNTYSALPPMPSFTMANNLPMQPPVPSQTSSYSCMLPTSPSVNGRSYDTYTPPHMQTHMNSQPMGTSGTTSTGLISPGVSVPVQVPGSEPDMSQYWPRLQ

A short description of assay [10]: ATG_PXRE_CIS: Attagene CIS-FACTORIAL HepG2 Assay for human Pregnane X Receptor Element (PXRE) (AID 2282957). The note with it: HepG2 Attagene CIS-FACTORIAL PXRE reporter, mRNA; actives raise or lower the signal. In a few lines: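 Reporter transcripts under endogenous PXR-responsive cis-regulation quantified from total RNA of transfected HepG2 cells 24 h post-dosing, via RT-PCR with fluorescent primer extension and capillary electrophoresis. Gain or loss of signal fitted against DMSO baseline.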

Assay [11] is described as follows: ATG_PPRE_CIS: Attagene CIS-FACTORIAL HepG2 Assay for human Peroxisome Proliferator-activated Response Element (PPRE) (AID 2282958). The conditions noted are these: HepG2 PPRE cis-element reporter, Attagene transcription factor profiling; actives raise or lower the signal. In a few lines:
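Transcript-level reporter induction in transfected HepG2 cells after 24 h chemical exposure, quantified by fluorescence from RT-PCR products separated by capillary electrophoresis.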

Assay [12] can be described thus: ATG_RORE_CIS: Attagene CIS-FACTORIAL HepG2 Assay for human RAR-related Orphan Receptor Element (RORE) (AID 2282959). The note with it: HepG2 Attagene cis-factorial RORE reporter, mRNA; actives raise or lower the signal. In short, it runs like this:
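Multiplexed reporter assay measuring mRNA induction from a cis promoter element in transiently transfected HepG2 cells after 24 h treatment. Detection via RT-PCR and capillary electrophoresis fluorescence; DMSO serves as baseline.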

A short description of assay [13]: ATG_Sox_CIS: Attagene CIS-FACTORIAL HepG2 Assay for human SRY-box transcription factor (SOX) (AID 2282960). The conditions noted are these: HepG2 Attagene cis-factorial SOX reporter, mRNA; actives raise or lower the signal. In short, it runs like this: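 Cells were transfected with reporter constructs under cis-regulatory promoters, then exposed to chemicals for 24 h. Reporter transcripts were quantified by fluorescence after RT-PCR and capillary electrophoresis; activity was fitted in both directions against DMSO.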

Assay [14] addresses Transcription factor Sp1 (Homo sapiens) (UniProt P08047). Nature of the assay: ATG_Sp1_CIS: Attagene CIS-FACTORIAL HepG2 Assay for human Specificity Protein 1 (Sp1) (AID 2282961). The conditions noted are these: HepG2 Sp1 cis-reporter transcription, actives raise or lower the signal. In short, it runs like this: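 Measures mRNA induction of an Sp1-linked reporter in HepG2 cells 24 h post-dosing. Multiplexed reporters read by RT-PCR and capillary electrophoresis; DMSO serves as negative control and baseline.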

Assay [15] in a line: ATG_SREBP_CIS: Attagene CIS-FACTORIAL HepG2 Assay for human Sterol Regulatory Element Binding (SREBP) (AID 2282962). The conditions noted are these: HepG2 Attagene cis-factorial SREBP reporter, mRNA; actives raise or lower the signal. In a few lines: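 Endogenous SREBP activity read as cis-element-driven reporter transcript in transiently transfected HepG2, 24 h post-dosing; quantified via RT-PCR plus capillary electrophoresis of fluorescent fragments. Gain or loss of signal fitted relative to DMSO baseline.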

For assay [16], the target named is Signal transducer and activator of transcription 3 (Homo sapiens) (UniProt P40763). Nature of the assay: ATG_STAT3_CIS: Attagene CIS-FACTORIAL HepG2 Assay for human Signal Transducer and Activator of Transcription 3 (STAT3) (AID 2282963). The conditions noted are these: HepG2, Attagene cis-factorial STAT3 reporter transcription; actives raise or lower the signal. In short, it runs like this: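 Cis-factorial format: endogenous transcription factors in HepG2 drive transfected reporter units. After 24 h treatment, reporter RNA was reverse-transcribed, amplified, FAM-labelled and HpaI-digested before CE analysis; activity scored in both directions against DMSO.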
Sequence of Signal transducer and activator of transcription 3 (Homo sapiens) (P40763 whole entry, looked up): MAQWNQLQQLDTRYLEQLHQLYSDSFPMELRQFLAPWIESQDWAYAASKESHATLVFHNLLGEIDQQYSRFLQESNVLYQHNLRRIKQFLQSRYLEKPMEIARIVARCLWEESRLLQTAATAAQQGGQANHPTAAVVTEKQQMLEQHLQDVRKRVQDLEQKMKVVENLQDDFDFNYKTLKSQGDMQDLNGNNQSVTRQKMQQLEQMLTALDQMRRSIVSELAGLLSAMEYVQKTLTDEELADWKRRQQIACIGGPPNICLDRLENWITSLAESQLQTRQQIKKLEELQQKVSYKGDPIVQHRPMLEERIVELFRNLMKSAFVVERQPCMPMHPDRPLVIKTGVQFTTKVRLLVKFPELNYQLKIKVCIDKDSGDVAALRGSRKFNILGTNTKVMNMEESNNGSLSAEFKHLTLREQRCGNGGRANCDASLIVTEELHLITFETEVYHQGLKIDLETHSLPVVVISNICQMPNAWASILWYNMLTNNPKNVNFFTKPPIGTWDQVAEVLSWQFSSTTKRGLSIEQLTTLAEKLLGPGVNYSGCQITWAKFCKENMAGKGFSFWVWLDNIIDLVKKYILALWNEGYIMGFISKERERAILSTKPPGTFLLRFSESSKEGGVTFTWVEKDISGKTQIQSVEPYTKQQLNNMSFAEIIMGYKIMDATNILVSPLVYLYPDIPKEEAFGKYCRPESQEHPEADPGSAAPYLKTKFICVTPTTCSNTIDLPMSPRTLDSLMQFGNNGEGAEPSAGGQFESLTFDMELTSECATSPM

Assay [17] can be described thus: ATG_TA_CIS: Attagene CIS-FACTORIAL HepG2 Assay for human TA Basal Promoter (AID 2282964). The note with it: HepG2 Attagene CIS-factorial TA basal promoter reporter; actives raise or lower the signal. In short, it runs like this: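 Background-control readout: TA basal promoter reporter mRNA, fitted in both directions relative to DMSO. Measured by RT-PCR and capillary electrophoresis 24 hours after treating HepG2 human liver cells transiently carrying multiplexed cis-regulated reporter constructs.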

The nature of assay [18]: ATG_TCF_b_cat_CIS: Attagene CIS-FACTORIAL HepG2 Assay for human T-Cell-Factor with beta-catenin (TCF/b-cat) (AID 2282965). The conditions noted are these: HepG2 TCF/beta-catenin cis-reporter transcription, actives raise or lower the signal. In a few lines: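 Endogenous transcription factor activity is captured through cis-promoter reporter constructs transiently introduced into human HepG2 liver cells. Induced reporter mRNA is measured after 24 h and fitted bidirectionally relative to DMSO.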

Assay [19] in a line: ATG_ISRE_CIS: Attagene CIS-FACTORIAL HepG2 Assay for human Interferon Regulatory Factor 1 (IRF1) binding to an Interferon-Stimulated Response Element (ISRE) (AID 2282948). The conditions noted are these: HepG2 ISRE cis-reporter (Attagene), mRNA transcription readout; actives raise or lower the signal. In a few lines:
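Endogenous transcription factor activity read as reporter transcript abundance via RT-PCR and capillary electrophoresis. HepG2 cells transiently transfected, 24 h chemical exposure. Gain or loss fitted against DMSO baseline.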

Assay [20] is described as follows: ATG_GRE_CIS: Attagene CIS-FACTORIAL HepG2 Assay for human Glucocorticoid Response Elements (GRE) (AID 2282947). The conditions noted are these: HepG2 GRE cis-reporter, Attagene multiplex mRNA; actives raise or lower the signal. In short, it runs like this:
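Multiplexed cis-reporter mRNA induction, HepG2, 24 h post-dose. RT-PCR, FAM-labelled, HpaI-digested amplicons by CE. Bidirectional fit vs DMSO.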

The AC50 is the midpoint of the concentration-response curve, whichever way the signal moves.

SMILES strings stand for the structures. Activity calls are given as the source filed them. The calls were made as follows: active = hit-call score of the fitted dose curve at least 0.9, where 1 is the maximum; inactive = score below 0.9.

Sequence of Hypoxia-inducible factor 1-alpha (Homo sapiens) (Q16665 whole entry, looked up): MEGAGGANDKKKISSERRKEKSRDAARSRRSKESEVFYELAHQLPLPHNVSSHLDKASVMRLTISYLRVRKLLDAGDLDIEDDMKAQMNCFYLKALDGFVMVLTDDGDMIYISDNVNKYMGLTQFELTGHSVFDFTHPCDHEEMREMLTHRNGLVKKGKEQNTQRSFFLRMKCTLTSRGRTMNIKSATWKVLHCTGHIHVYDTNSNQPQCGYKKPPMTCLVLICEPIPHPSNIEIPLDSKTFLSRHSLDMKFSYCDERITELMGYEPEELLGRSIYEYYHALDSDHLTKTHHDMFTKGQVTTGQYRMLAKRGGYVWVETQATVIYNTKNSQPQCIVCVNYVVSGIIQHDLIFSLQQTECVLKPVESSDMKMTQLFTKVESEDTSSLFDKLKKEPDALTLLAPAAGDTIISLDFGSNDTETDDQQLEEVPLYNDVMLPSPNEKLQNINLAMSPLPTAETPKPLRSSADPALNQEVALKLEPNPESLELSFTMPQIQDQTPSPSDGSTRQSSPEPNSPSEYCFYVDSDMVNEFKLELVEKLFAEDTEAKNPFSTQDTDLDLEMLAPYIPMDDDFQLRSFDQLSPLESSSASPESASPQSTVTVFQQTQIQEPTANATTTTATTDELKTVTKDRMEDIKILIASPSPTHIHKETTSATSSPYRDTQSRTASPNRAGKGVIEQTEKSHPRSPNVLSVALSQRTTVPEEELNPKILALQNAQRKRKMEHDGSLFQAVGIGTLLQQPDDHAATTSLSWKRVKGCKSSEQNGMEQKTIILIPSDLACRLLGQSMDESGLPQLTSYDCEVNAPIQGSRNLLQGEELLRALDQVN
Sequence of Transcription factor Sp1 (Homo sapiens) (P08047 whole entry, looked up): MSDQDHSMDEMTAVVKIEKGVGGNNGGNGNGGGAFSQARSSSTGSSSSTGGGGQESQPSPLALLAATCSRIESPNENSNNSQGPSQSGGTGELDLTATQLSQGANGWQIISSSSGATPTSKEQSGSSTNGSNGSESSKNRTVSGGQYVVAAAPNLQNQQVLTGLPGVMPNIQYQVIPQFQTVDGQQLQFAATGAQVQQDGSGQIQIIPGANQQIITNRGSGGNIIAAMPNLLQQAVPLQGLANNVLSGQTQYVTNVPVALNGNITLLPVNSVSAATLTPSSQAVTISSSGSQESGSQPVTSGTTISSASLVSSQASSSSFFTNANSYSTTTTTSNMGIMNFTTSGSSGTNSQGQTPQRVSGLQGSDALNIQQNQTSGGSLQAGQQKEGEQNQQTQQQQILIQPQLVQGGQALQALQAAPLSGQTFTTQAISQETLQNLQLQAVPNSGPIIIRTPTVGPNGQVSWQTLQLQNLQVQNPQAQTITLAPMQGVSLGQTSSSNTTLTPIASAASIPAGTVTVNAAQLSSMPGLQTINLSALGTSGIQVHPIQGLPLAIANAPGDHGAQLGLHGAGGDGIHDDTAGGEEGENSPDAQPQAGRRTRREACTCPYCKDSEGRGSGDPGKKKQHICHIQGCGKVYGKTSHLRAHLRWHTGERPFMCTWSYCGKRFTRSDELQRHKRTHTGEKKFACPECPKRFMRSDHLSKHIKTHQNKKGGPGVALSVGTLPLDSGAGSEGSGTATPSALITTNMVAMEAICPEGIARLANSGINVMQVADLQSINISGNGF
Sequence of Bile acid receptor (Homo sapiens) (Q96RI1 whole entry, looked up): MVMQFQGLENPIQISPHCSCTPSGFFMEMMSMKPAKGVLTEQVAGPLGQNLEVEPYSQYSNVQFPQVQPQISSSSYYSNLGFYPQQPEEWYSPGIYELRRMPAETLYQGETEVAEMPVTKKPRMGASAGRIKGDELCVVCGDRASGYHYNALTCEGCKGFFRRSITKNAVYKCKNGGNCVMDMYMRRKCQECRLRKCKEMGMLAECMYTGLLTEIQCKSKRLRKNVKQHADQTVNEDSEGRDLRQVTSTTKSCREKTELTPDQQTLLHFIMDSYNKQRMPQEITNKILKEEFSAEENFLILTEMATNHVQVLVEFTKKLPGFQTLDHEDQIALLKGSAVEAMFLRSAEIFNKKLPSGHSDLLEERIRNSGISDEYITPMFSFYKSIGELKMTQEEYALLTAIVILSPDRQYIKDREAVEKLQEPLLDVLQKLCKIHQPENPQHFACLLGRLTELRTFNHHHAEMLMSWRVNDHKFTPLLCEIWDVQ

As for `O=Nc1ccc(Nc2ccccc2)cc1`, the concentration at half-maximal activity (AC50) was 13.7 µM (active) in [1]; 33.4 µM (active) in assay [4]; 25.2 µM (active) in assay [5]; 27.8 µM (active) in assay [6]; 20 µM (active) in [7]; 59.3 µM (active) in [8]. Also, the half-maximal activity concentration (AC50) in [9] is 33.4 µM (active); in [10], 22.6 µM (active); in assay [13], 47.6 µM (active); in assay [14] it was 55 µM (active); in [15] it was 33.4 µM (active); in [18], 20.9 µM (active). For the same molecule, the call in assay [2], in assay [3], in [11], in [12], in [16] and in [17] was inactive.

As to `C=CC(=O)NCOCC(C)C`, the result in [1], in [19], in assay [2], in assay [3], in assay [4] and in assay [5] was inactive. The molecule was classed as inactive in assay [6], in [7], in assay [9], in [13], in [14] and in [15]. Further, the outcome in [16], in [17] and in [18] was inactive. Also, the AC50 in [10] is 21 µM (active).

For the molecule `Cc1ccccc1C=O`, the result in assay [20], in [19], in assay [2], in assay [3], in [4] and in assay [5] was inactive. Moreover, the call in assay [6], in [7], in assay [8], in [9], in assay [11] and in assay [12] was inactive. Besides, the molecule was called inactive in assay [13], in assay [14], in assay [15], in [16] and in assay [17]. Moreover, the AC50 in assay [10] is 38.2 µM (active).
